# Laboratory results reported in the supplement of paper PMC8728848.
# Only a selection was taken, and the strongest signals are over-represented in it overall.
# Columns and labels:
# Assay in all cases: glycan array binding signal (z-score within array); higher = stronger binding
# Details in all cases: glycan notation: IUPAC condensed, linker removed
# [1] = target: Gal(b1-4)GlcNAc(b1-3)Gal(b1-4)GlcNAc(b1-3)Gal(b1-4)GlcNAc(b1-2)Man(a1-3)[Gal(b1-4)GlcNAc(b1-3)Gal(b1-4)GlcNAc(b1-3)Gal(b1-4)GlcNAc(b1-2)Man(a1-6)]Man(b1-4)GlcNAc(b1-4)[Fuc(a1-6)]GlcNAc
# Summary of the method: (§1)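 Columns mapping to the same glycan were averaged after glycan names were converted to IUPAC-condensed notation. The data come from 3228 arrays in the Consortium for Functional Glycomics database, limited to those with an available protein sequence. Binding is reported as a within-array Z-score averaged across arrays of one protein sequence and across linkers.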
# [2] = target: Gal(b1-4)GlcNAc(b1-3)Gal(b1-4)GlcNAc(b1-3)Gal(b1-4)GlcNAc(b1-2)[Gal(b1-4)GlcNAc(b1-3)Gal(b1-4)GlcNAc(b1-3)Gal(b1-4)GlcNAc(b1-6)]Man(a1-6)[Gal(b1-4)GlcNAc(b1-3)Gal(b1-4)GlcNAc(b1-3)Gal(b1-4)GlcNAc(b1-2)Man(a1-3)]Man(b1-4)GlcNAc(b1-4)[Fuc(a1-6)]GlcNAc
# Summary of the method: as §1
# [3] = target: Gal(b1-4)GlcNAc(b1-3)Gal(b1-4)GlcNAc(b1-3)Gal(b1-4)GlcNAc(b1-3)Gal(b1-4)GlcNAc(b1-2)Man(a1-3)[Gal(b1-4)GlcNAc(b1-3)Gal(b1-4)GlcNAc(b1-3)Gal(b1-4)GlcNAc(b1-3)Gal(b1-4)GlcNAc(b1-2)Man(a1-6)]Man(b1-4)GlcNAc(b1-4)GlcNAc
# Summary of the method: as §1
# [4] = target: Gal(b1-4)GlcNAc(b1-3)Gal(b1-4)GlcNAc(b1-3)Gal(b1-4)GlcNAc(b1-3)Gal(b1-4)GlcNAc(b1-2)[Gal(b1-4)GlcNAc(b1-3)Gal(b1-4)GlcNAc(b1-3)Gal(b1-4)GlcNAc(b1-3)Gal(b1-4)GlcNAc(b1-6)]Man(a1-6)[Gal(b1-4)GlcNAc(b1-3)Gal(b1-4)GlcNAc(b1-3)Gal(b1-4)GlcNAc(b1-3)Gal(b1-4)GlcNAc(b1-2)Man(a1-3)]Man(b1-4)GlcNAc(b1-4)[Fuc(a1-6)]GlcNAc
# Summary of the method: as §1
# [5] = target: Gal(b1-4)GlcNAc(b1-3)Gal(b1-4)GlcNAc(b1-3)Gal(b1-4)GlcNAc(b1-3)Gal(b1-4)GlcNAc(b1-3)Gal(b1-4)GlcNAc(b1-2)[Gal(b1-4)GlcNAc(b1-3)Gal(b1-4)GlcNAc(b1-3)Gal(b1-4)GlcNAc(b1-3)Gal(b1-4)GlcNAc(b1-3)Gal(b1-4)GlcNAc(b1-6)]Man(a1-6)[Gal(b1-4)GlcNAc(b1-3)Gal(b1-4)GlcNAc(b1-3)Gal(b1-4)GlcNAc(b1-3)Gal(b1-4)GlcNAc(b1-3)Gal(b1-4)GlcNAc(b1-2)Man(a1-3)]Man(b1-4)GlcNAc(b1-4)[Fuc(a1-6)]GlcNAc
# Summary of the method: as §1
# [6] = target: Gal(b1-4)GlcNAc(b1-6)[Gal(b1-4)GlcNAc(b1-3)]GalNAc
# Summary of the method: as §1
# Gal3S(b1-3)GlcNAc = target: Gal3S(b1-3)GlcNAc
# Summary of the method: as §1
# Gal3S(b1-4)Glc6S = target: Gal3S(b1-4)Glc6S
# Summary of the method: as §1
# [7] = target: Gal3S(b1-4)[Fuc(a1-3)]GlcNAc6S
# Summary of the method: as §1
# GalNAc(b1-4)GlcNAc6S = target: GalNAc(b1-4)GlcNAc6S
# Summary of the method: as §1
# [8] = target: GlcNAc(a1-4)Gal(b1-4)GlcNAc(b1-3)Gal(b1-4)GlcNAc(b1-3)Gal(b1-4)GlcNAc
# Summary of the method: as §1
# [9] = target: GlcNAc(a1-4)Gal(b1-4)GlcNAc(b1-3)Gal(b1-4)[Fuc(a1-3)]GlcNAc(b1-3)Gal(b1-4)[Fuc(a1-3)]GlcNAc
# Summary of the method: as §1
# GlcNAc(b1-3)Fuc = target: GlcNAc(b1-3)Fuc
# Summary of the method: as §1
# [10] = target: GlcNAc(b1-3)Gal(b1-4)GlcNAc(b1-3)Gal(b1-4)GlcNAc(b1-2)Man(a1-3)[GlcNAc(b1-3)Gal(b1-4)GlcNAc(b1-3)Gal(b1-4)GlcNAc(b1-2)Man(a1-6)]Man(b1-4)GlcNAc(b1-4)[Fuc(a1-6)]GlcNAc
# Summary of the method: as §1
# GlcNAc(b1-3)GalNAc = target: GlcNAc(b1-3)GalNAc
# Summary of the method: as §1
# [11] = target: GlcNAc(b1-3)[GlcNAc(b1-6)]GalNAc
# Summary of the method: as §1
# Man(a1-6)Man = target: Man(a1-6)Man
# Summary of the method: as §1
# [12] = target: Neu5Ac(a2-3)Gal(b1-3)[Neu5Ac(a2-3)Gal(b1-4)]GlcNAc
# Summary of the method: as §1
# [13] = target: Neu5Ac(a2-3)Gal(b1-4)GlcNAc
# Summary of the method: as §1
# [14] = target: Neu5Ac(a2-3)Gal(b1-4)GlcNAc(b1-3)Gal(b1-4)GlcNAc(b1-2)Man(a1-3)[Neu5Ac(a2-3)Gal(b1-4)GlcNAc(b1-3)Gal(b1-4)GlcNAc(b1-2)Man(a1-6)]Man(b1-4)GlcNAc(b1-4)GlcNAc
# Summary of the method: as §1
# [15] = target: Neu5Ac(a2-3)Gal(b1-4)[Fuc(a1-3)]GlcNAc(b1-3)Gal(b1-4)[Fuc(a1-3)]GlcNAc(b1-3)Gal(b1-4)[Fuc(a1-3)]GlcNAc
# Summary of the method: as §1
# [16] = target: Neu5Ac(a2-3)Gal6S(b1-4)GlcNAc
# Summary of the method: as §1
# [17] = target: Neu5Ac(a2-3)[Neu5Ac(a2-6)]GalNAc
# Summary of the method: as §1
# [18] = target: Neu5Ac(a2-6)Gal(b1-4)GlcNAc(b1-2)Man(a1-3)[Neu5Ac(a2-3)Gal(b1-4)GlcNAc(b1-2)Man(a1-6)]Man(b1-4)GlcNAc(b1-4)GlcNAc
# Summary of the method: as §1
# [19] = target: Neu5Ac(a2-6)Gal(b1-4)GlcNAc(b1-3)Gal(b1-4)GlcNAc
# Summary of the method: as §1
# [20] = target: Neu5Ac(a2-6)Gal(b1-4)GlcNAc(b1-3)Gal(b1-4)GlcNAc(b1-3)[Neu5Ac(a2-6)Gal(b1-4)GlcNAc(b1-3)Gal(b1-4)GlcNAc(b1-6)]GalNAc
# Summary of the method: as §1
# [21] = target: Neu5Ac(a2-6)Gal(b1-4)GlcNAc(b1-6)[Gal(b1-3)GlcNAc(b1-3)]Gal(b1-4)Glc
# Summary of the method: as §1
# [22] = target: Neu5Ac(a2-6)GlcNAc(b1-4)GlcNAc
# Summary of the method: as §1
# Neu5Ac(a2-8)Neu5Ac = target: Neu5Ac(a2-8)Neu5Ac
# Summary of the method: as §1
# [23] = target: Neu5Ac(a2-8)Neu5Ac(a2-8)Neu5Ac(a2-3)Gal(b1-4)Glc
# Summary of the method: as §1
# [24] = target: Neu5Ac(a2-8)Neu5Ac(a2-8)Neu5Ac(a2-3)[GalNAc(b1-4)]Gal(b1-4)Glc
# Summary of the method: as §1
binder,measurement,setting,value
"Gal 1 (Mus musculus), P16045 (protein) MACGLVASNLNLKPGECLKVRGEVASDAKSFVLNLGKDSNNLCLHFNPRFNAHGDANTIVCNTKEDGTWGTEHREPAFPFQPGSITEVCITFDQADLTIKLPDGHEFKFPNRLNMEAINYMAADGDFKIKCVAFE",glycan array binding signal (z-score),[1],2.53
same,glycan array binding signal (z-score),[2],3.89
same,glycan array binding signal (z-score),[3],2.54
same,glycan array binding signal (z-score),[4],3.42
same,glycan array binding signal (z-score),[5],3.46
same,glycan array binding signal (z-score),[6],-0.011
same,glycan array binding signal (z-score),Gal3S(b1-3)GlcNAc,2.76
same,glycan array binding signal (z-score),Gal3S(b1-4)Glc6S,0.672
same,glycan array binding signal (z-score),[7],2.69
same,glycan array binding signal (z-score),GalNAc(b1-4)GlcNAc6S,-0.452
same,glycan array binding signal (z-score),[8],-0.404
same,glycan array binding signal (z-score),[9],-0.015
same,glycan array binding signal (z-score),GlcNAc(b1-3)Fuc,-0.43
same,glycan array binding signal (z-score),[10],-0.19
same,glycan array binding signal (z-score),GlcNAc(b1-3)GalNAc,-0.094
same,glycan array binding signal (z-score),[11],-0.292
same,glycan array binding signal (z-score),Man(a1-6)Man,0.23
same,glycan array binding signal (z-score),[12],0.068
same,glycan array binding signal (z-score),[13],-0.256
same,glycan array binding signal (z-score),[14],1.31
same,glycan array binding signal (z-score),[15],-0.083
same,glycan array binding signal (z-score),[16],-0.411
same,glycan array binding signal (z-score),[17],-0.3
same,glycan array binding signal (z-score),[18],-0.219
same,glycan array binding signal (z-score),[19],-0.348
same,glycan array binding signal (z-score),[20],1.13
same,glycan array binding signal (z-score),[21],0.027
same,glycan array binding signal (z-score),[22],-0.34
same,glycan array binding signal (z-score),Neu5Ac(a2-8)Neu5Ac,-0.093
same,glycan array binding signal (z-score),[23],-0.347
same,glycan array binding signal (z-score),[24],-0.144
